# From PubChem BioAssay
# The list is not random: actives were taken first. Their share in the collection is about 0.49%.
# Anesthetic bind = qHTS Assay for Identification of Novel General Anesthetics; 0.074% of 350,000 active; Potency, µM (top dose mostly 77.5 µM), for the others: at the highest dose activity change, negative = displacement, usual class: inhibitors; Ferritin light chain (Equus caballus), P02791; apoferritin/1-aminoanthracene competitive binding, fluorescence; note: potency is the fitted concentration of half-maximal effect; % is set by controls: 0 for no effect and ±100 for the full control effect; nearly all actives have a fitted effect of over 20% in size
# Target sequence (P02791 2-175 limits assumed): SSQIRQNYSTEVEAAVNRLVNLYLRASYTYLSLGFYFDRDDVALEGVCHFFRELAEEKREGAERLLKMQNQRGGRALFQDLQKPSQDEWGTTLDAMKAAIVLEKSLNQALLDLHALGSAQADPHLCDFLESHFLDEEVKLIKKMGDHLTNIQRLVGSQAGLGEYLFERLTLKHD
#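 Horse-spleen apoferritin (10 uM) was mixed with 50% saturated 1-aminoanthracene in PBS, exposed to compounds for 10 min at room temperature, and read for fluorescence (ex 380 nm, em 535 nm). Competitive displacement was fitted with a four-parameter Hill equation.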
# Epigenetic reg = Quantitative High-Throughput Screen for Regulators of Epigenetic Control; murine LDR cells, GFP reporter derepression, 30 h; Potency, µM (doses to about 53.9 µM), for inactives: at the highest dose GFP activation, actives largely listed as activators; 0.2% of 280,000 active; note: potency is the fitted concentration of half-maximal effect; % of control where 0% means no effect; nearly all actives have a fitted effect of over 60% in size
#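 GFP-positive cell count by laser-scanning cytometry (objects 20–120 um) after 30 h, 37 C compound exposure of murine LDR cells; reporter is CMV-GFP integrated at a silenced locus, inducible by HDAC or DNMT inhibitors.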
# LDHA inh = qHTS assay for inhibitors of human lactate dehydrogenase. AID 1347041, 2019. L-lactate dehydrogenase A chain (Homo sapiens), P00338. 0.15% of 480,000 active. activity change, % (values are at about 110 or 230 µM). purified LDHA, NADH/diaphorase-resazurin fluorescence; active compounds read low; in the data active = activity change below about -30%; inconclusive = mostly about -25% to -30%;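 note: plate controls were DMSO wells for no effect and wells without enzyme for full effect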
#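 Enzyme activity of human lactate dehydrogenase 5 (2 nM; 0.06 mM NADH, 0.2 mM pyruvate, 5 min, RT) is measured via a resazurin/diaphorase fluorescence readout of residual NADH.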
# Vif-A3F inh = qHTS for Inhibitors of Vif-A3F Interactions: qHTS; HeLa A3F-eYFP + Vif (tagged APOBEC3F with the HIV-1 protein that degrades it), YFP fluorescence increase; Potency, µM (highest dose often 46.1 µM), without a hit: top-dose activity, negative = active; 0.2% of 390,000 active; AID 602313, 2012; note: potency is the fitted concentration of half-maximal effect; % of control where 0% means no effect; nearly all actives have a fitted effect of over 65% in size
#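 HeLa cells stably expressing A3F-eYFP plus Vif, plated and incubated overnight at 37 deg C, then exposed to compounds overnight at 37 deg C. Blocked degradation read as raised yellow fluorescence (Ex 488/Em 500-530).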
# Vif-A3G inh = qHTS for Inhibitors of Vif-A3G Interactions: qHTS. HeLa A3G-eYFP + Vif (tagged APOBEC3G with the HIV-1 protein that degrades it), YFP fluorescence, overnight. 0.076% of 410,000 active. Potency, µM (doses to about 46.1 µM), for the others: at the highest dose activity, negative = active, hits mostly inhibitors; note: potency is the fitted concentration of half-maximal effect; % is set by controls: 0 for no effect and ±100 for the full control effect; nearly all actives have a fitted effect of over 60% in size
#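 Read-out is eYFP fluorescence (Ex 488/Em 500-530) from Vif-expressing HeLa A3G-eYFP cells; more signal means A3G escaped Vif-mediated degradation. Cells plated overnight, compound pinned in, incubated overnight at 37 deg C.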
# * = called active by the depositor; ? = inconclusive; / = not tested or not shown. Unless noted, calls come from the whole dose curve; as a rule, active = well fitted curve in the direction sought with a large enough effect; inconclusive = small, poorly fitted or top-dose-only effect, or another doubt; inactive = no such curve, though single readings can be large; an effect the other way counts as inactive or inconclusive.
SMILES,Anesthetic bind,Epigenetic reg,LDHA inh,Vif-A3F inh,Vif-A3G inh
CCCN1C(=O)c2ccccc2NC1c1ccc(OC)c(COc2ccc([N+](=O)[O-])c(C)c2)c1 (configuration not stated),/,/,-58.9*,/,-0.4%
CC(=O)Nc1ccc(C=NNC(=O)c2ccc(NS(=O)(=O)c3cccs3)cc2)cc1,/,/,-32.5*,3.2%,0.8%
CCCN(CCC)Cc1c(C)[nH]c2ccc(Br)cc2c1=O,/,/,-30.7*,/,/
COc1cc2c(cc1OC)C(COc1ccc(C(C)C)cc1)N(C(=O)COc1ccccc1)CC2 (configuration not stated),5.6%,1.6%,2.4,4.8%,2.2%
CC(=O)c1ccc(NS(=O)(=O)c2ccc(CC(C)C)cc2)cc1,35.5µM*,6.1%,5.4,-13.4%,1.3%
CCC(C)Sc1nnc(CSc2nc(C)cc(C)n2)n1C (configuration not stated),-16.0%,-1.4%,-6.3,-1.4%,0.6%
O=C(c1ccco1)N1CCN(Cc2cccc(F)c2)CC1,-0.6%,2.0%,-32.1*,-1.4%,0.7%
N#Cc1nc(-c2ccccc2Cl)oc1N1CCCCCC1,/,/,-12.2,/,/
CNS(=O)(=O)c1cc(-c2n[nH]c(=O)c3ccccc23)ccc1C,/,/,-1.6,/,/
COc1ccc(S(=O)(=O)N2CCN(CC3CC=CCC3)CC2)cc1 (configuration not stated),4.2%,/,-14.8,7.2%,-0.3%
c1ccc2c(c1)[nH]c1c(N3CCN(C4CCCCC4)CC3)ncnc12,6.31µM*,-2.2%,-4.8,8.3%,2.8%
CCc1ccc(NS(=O)(=O)c2ccc(C)c(C(=O)N3CCOCC3)c2)cc1,-3.3%,/,-44.1*,5.2%,-1.1%
CCSc1ncc(Cl)c(C(=O)Nc2sc3c(c2C(=O)NCCCOC)CCCC3)n1,-6.4%,3.55µM*,-7.7,?,0.6%
CCOC(=O)N1CCC(N2CCN(S(=O)(=O)c3ccc(C)cc3)CC2)CC1,-3.3%,2.6%,-22.4,3.5%,0.6%
CN(C)Cc1c(O)ccc2oc(Cc3ccccc3)cc12,-0.3%,-4.5%,1.8,-10.9%,0.6%
Nc1nc(N)c2c(Oc3ccc(F)cc3)cccc2n1,/,/,1.0,/,1.2%
O=C1/C(=C/c2cccs2)CCC/C1=C\c1cccs1,-14.9%,/,-3.3,-15.5%,-12.0%
O=C1S/C(=C/c2ccc(N3CCOCC3)o2)C(=O)N1Cc1c(F)cccc1Cl,-22.6%,2.51µM*,32.8,?,3.98µM*
O=C(c1ccc2c(c1)[nH]c(=S)n1c3ccccc3nc21)N1CCN(c2cccc(Cl)c2)CC1,-1.2%,-2.9%,0.2,-26.6%,-0.5%
O=C(O)c1cccc(-c2ccc(/C=N/Nc3ccc([N+](=O)[O-])cc3)o2)c1,-16.6%,4.6%,-3.6,22.4µM*,?
O=C(N/N=C/c1cc(Br)cc(Cl)c1O)c1ccc2c(c1)OCO2,/,/,-31.9*,?,-2.6%
C=CCSc1nnc(C)c(/C=C/Nc2ccc(Cl)cc2)n1,-22.0%,?,-2.1,25.1µM*,?
CCCN1CNc2c(c(=O)[nH]c(=S)n2CCc2cccs2)C1,/,/,-1.6,/,/
O=C1S/C(=C\c2ccc(N3CCOCC3)o2)C(=O)N1c1ccccc1,-13.5%,14.1µM*,23.6,?,4.47µM*
O=[N+]([O-])c1ccc(N/N=C/C=C/c2ccco2)cc1,/,/,-0.6,11.2µM*,?
COCC(=O)n1nc(NCc2ccccc2Cl)nc1NCc1ccccc1Cl,/,/,-49.0*,/,/
CSc1cccc(NC(=O)COc2coc(CN3CCSCC3)cc2=O)c1,/,/,-37.9*,/,/
COc1ccccc1CNC(=O)CCC1N=C2c3ccccc3N=C(SCc3ccc(C)cc3)N2C1=O (configuration not stated),?,-1.3%,0.6,5.3%,-5.1%
O=C(NCc1ccccc1)c1ccc(CSc2nc3cccnc3n2Cc2ccccc2F)cc1,-12.2%,-1.2%,-33.2*,-1.7%,1.2%
